Calls of active or inactive are those of the source.
Key:
Albumin (Bos taurus) = Albumin (Bos taurus) (UniProt P02769); test: bovine serum albumin binders on microarray, profiling panel, artefact control for SMM control protein annotation, biochemical, small-molecule microarray, Alexa647 label, 635/667 nm fluorescence (AID 1118); details: BSA-A647 binding, fluorescence 635 nm, higher = more signal;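 further: score merges 667 nm emission intensity and signal-to-noise per printed compound spot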
[1] = small-molecule microarray binders of probe aXIP, primary screen, biochemical, NeuroSMM set, 635/667 nm fluorescence (AID 1119); details: higher = more signal, called active from +8 up or from −8 down;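 further: probe is the protein aXip251-270 applied at 1 µg/mL to compound-printed slides; binding of probe to printed compounds measured as 667 nm fluorescence plus signal to noise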
[2] = small-molecule binders of probe aNOTCH3, primary screen, biochemical, small-molecule microarray, 635/667 nm fluorescence (AID 1120); details: higher = more signal;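 further: probe is a biotin-tagged antibody raised against NOTCH3 rather than NOTCH3 protein; score merges spot fluorescence near 667 nm with spot signal to noise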
[3] = small-molecule binders of probe aNOTCH2, primary screen, biochemical, small-molecule microarray, 635/667 nm fluorescence (AID 1121); details: higher = more signal;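 further: score merges feature fluorescence read at 667 nm with its signal to noise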
[4] = target: Carbonic anhydrase 2 (Homo sapiens) (UniProt P00918); test: CAII small-molecule binders, profiling panel, biochemical, small-molecule microarray, Alexa647-labelled CAII (AID 1122); details: CAII-A647 binding fluorescence, higher = more signal
[5] = COS7 lysate on small-molecule microarray, probe aHis, 635 nm (AID 1123); details: COS7 cell lysate, fluorescence, higher = more signal;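 further: z-score combines 667nm fluorescence intensity with signal-to-noise per printed compound spot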
[6] = compound binding in COS7 lysate, probe aLAP1, primary screen, cell lysate, small-molecule microarray (AID 1124); details: probe aLAP1, fluorescence, higher = more signal;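 further: lysate comes from COS7 cells expressing LAP1 and is applied at 0.3 µg/mL; score merges spot fluorescence near 667 nm with signal-to-noise over triplicate slides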
Sam68 (KHDRBS1) = test: Sam68 small-molecule binders, primary screen, biochemical, small-molecule microarray, 635 nm fluorescence (AID 1125); details: small-molecule microarray binding, higher = more signal;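 further: score merges 667 nm channel intensity with signal to noise over triplicate slides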
[7] = test system: Chordin-like protein 2 (CHRDL2); test: CHRDL2 small-molecule binders, primary screen, biochemical, small-molecule microarray, 635 nm fluorescence (AID 1126); details: small-molecule microarray binding, fluorescence 635 nm; higher = more signal;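 further: printed compound slides probed with Chrdl2 protein at 4 µg/mL for 1 h at 4 C; score merges 667 nm emission intensity with signal to noise over three replicate slides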
[8] = target: Concanavalin-A (Canavalia ensiformis) (UniProt P02866); test: ConA small-molecule binders, primary screen, artefact control for SMM control protein annotation, biochemical, small-molecule microarray, Alexa647 label, 635 nm (AID 1127); details: ConA-A647 binding fluorescence, higher = more signal;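 further: z combines 667 nm emission intensity with signal-to-noise across three replicate slides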
[9] = anti-His antibody binders, primary screen, artefact control for SMM control protein annotation, biochemical, small-molecule microarray, 635 nm fluorescence (AID 1128); details: anti-His Alexa647 antibody binding, higher = more signal;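 further: score merges feature fluorescence with signal-to-noise for each printed compound spot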
[10] = test system: Human papillomavirus type 1a E7 protein (residues 1-88); test: HPV1a E7 small-molecule binders, primary screen, biochemical, small-molecule microarray, residues 1-88, 635 nm (AID 1129); details: small-molecule microarray binding, fluorescence 635 nm; higher = more signal
[11] = target: Focal adhesion kinase 1 (Homo sapiens) (UniProt Q05397); test: small-molecule microarray binders of FAK, primary screen, biochemical, 635/667 nm fluorescence, BSA, DTT (AID 1130); details: PTK2 binding, 635 nm fluorescence, higher = more signal;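 further: composite of spot emission at 667 nm and signal to noise over triplicate slides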
[12] = test system: Fibrinogen (Alexa647-labelled); test: fibrinogen binders on compound microarrays, profiling panel, artefact control for SMM control-protein annotation, biochemical, small-molecule microarray, 635/667 nm fluorescence (AID 1131); details: fibrinogen-A647 binding fluorescence, higher = more signal;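 further: z-score merges 667 nm fluorescence with per-spot signal-to-noise over triplicate slides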
[13] = target: Follistatin (Homo sapiens) (UniProt P19883); test: follistatin binders on small-molecule microarrays, primary screen, biochemical, small-molecule microarray, 635/667 nm fluorescence (AID 1132); details: FST binding, 635 nm fluorescence, higher = more signal
[14] = target: Fibroblast growth factor 2 (Homo sapiens) (UniProt P09038); test: FGF2 binders on small-molecule microarrays, primary screen, biochemical, small-molecule microarray, 635/667 nm fluorescence (AID 1133); details: small-molecule microarray binding, FGF2, fluorescence 635/667; higher = more signal
[15] = mitochondrial membrane potential change in A549 cells, profiling panel, cell-based, JC-1 fluorescence, basal, 24 h, 100 nL (AID 1138); details: higher = more signal;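 further: A549 lung adenocarcinoma cells under basal conditions with no added stimulus; test concentration not given here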
Lefty1 = Lefty1 binders on small-molecule microarrays, primary screen, biochemical, small-molecule microarray, 635/667 nm fluorescence (AID 1139); details: small-molecule microarray binding, fluorescence 635/667; higher = more signal
[16] = test system: wheat germ agglutinin (Triticum aestivum), Alexa647-labelled; test: wheat germ agglutinin binders on compound microarrays, profiling panel, artefact control for SMM control-protein annotation, biochemical, small-molecule microarray, 635/667 nm fluorescence (AID 1140); details: WGA-A647 binding, 635 nm fluorescence, higher = more signal;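 further: score merges 667 nm feature emission with signal to noise over triplicate slides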
[17] = target: Luciferin 4-monooxygenase (Photinus pyralis) (UniProt P08659); test: firefly luciferase enzyme inhibitors, primary screen, biochemical, luminescence, purified enzyme, 2006 set (AID 1141); details: SteadyGlo luminescence, 30 min, higher = more signal, called active from +8 up or from −8 down;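 further: cell-free assay with purified firefly luciferase at 100 ng per well in PBS; test concentration not given here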
Chain of Luciferin 4-monooxygenase (Photinus pyralis) (P08659 whole entry, looked up): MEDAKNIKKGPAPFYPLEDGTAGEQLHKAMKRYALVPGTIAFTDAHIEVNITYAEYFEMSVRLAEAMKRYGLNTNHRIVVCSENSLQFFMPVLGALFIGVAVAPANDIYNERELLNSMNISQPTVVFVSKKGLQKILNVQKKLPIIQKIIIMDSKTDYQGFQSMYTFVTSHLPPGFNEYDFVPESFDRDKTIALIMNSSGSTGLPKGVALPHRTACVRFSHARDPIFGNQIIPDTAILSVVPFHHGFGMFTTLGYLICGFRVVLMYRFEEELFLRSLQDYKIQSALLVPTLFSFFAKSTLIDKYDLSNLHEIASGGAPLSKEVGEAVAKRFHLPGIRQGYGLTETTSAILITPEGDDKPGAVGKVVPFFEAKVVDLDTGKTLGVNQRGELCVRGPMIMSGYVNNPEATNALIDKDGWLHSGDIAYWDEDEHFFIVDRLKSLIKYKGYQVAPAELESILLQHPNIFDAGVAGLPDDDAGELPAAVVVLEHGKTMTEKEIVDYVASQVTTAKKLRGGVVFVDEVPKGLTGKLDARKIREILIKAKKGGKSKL

Chain of Concanavalin-A (Canavalia ensiformis) (P02866 whole entry, looked up): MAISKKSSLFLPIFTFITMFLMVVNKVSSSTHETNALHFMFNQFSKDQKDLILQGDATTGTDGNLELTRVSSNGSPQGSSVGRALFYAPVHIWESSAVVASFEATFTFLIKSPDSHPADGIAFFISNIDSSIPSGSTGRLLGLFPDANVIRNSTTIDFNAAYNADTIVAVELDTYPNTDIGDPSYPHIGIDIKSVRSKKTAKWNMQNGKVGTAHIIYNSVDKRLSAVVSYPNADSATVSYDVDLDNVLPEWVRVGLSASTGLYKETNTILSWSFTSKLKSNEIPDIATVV
Chain of Follistatin (Homo sapiens) (P19883 whole entry, looked up): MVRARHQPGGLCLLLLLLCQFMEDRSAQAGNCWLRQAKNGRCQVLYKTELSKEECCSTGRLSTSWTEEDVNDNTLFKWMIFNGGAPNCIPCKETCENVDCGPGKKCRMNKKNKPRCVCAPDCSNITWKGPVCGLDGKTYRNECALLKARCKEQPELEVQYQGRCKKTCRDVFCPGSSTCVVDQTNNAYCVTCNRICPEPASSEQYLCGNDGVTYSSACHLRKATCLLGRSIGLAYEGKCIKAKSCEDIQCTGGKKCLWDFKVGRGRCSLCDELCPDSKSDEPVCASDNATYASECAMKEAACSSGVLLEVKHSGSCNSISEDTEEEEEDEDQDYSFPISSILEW
Chain of Focal adhesion kinase 1 (Homo sapiens) (Q05397 whole entry, looked up): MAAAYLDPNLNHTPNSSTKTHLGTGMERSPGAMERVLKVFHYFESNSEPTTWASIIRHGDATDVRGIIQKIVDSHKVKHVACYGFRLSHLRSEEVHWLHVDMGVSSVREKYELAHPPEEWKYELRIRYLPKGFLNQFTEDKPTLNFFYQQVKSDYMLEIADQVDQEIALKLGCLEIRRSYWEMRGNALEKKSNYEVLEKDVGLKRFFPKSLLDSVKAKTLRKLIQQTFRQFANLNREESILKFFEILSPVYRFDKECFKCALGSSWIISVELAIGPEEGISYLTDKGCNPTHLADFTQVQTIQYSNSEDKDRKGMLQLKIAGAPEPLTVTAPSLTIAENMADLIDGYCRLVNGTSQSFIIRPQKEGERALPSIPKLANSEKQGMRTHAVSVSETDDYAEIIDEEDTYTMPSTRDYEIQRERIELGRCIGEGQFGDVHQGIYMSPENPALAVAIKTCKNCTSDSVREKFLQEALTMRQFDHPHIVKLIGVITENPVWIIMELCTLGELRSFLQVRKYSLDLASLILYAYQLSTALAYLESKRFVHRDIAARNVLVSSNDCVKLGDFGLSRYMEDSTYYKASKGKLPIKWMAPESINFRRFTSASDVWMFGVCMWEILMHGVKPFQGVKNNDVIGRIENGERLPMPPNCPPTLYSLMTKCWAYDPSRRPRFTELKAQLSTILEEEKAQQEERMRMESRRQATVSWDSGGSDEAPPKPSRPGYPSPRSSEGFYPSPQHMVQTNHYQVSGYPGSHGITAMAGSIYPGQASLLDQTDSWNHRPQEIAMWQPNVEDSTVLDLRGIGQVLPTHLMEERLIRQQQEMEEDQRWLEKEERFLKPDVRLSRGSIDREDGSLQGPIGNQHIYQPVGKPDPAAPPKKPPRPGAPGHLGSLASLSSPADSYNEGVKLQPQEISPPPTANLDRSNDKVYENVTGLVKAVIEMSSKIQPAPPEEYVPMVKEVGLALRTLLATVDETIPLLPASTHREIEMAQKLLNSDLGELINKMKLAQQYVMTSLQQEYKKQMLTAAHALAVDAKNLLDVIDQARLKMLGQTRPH
Chain of Albumin (Bos taurus) (P02769 whole entry, looked up): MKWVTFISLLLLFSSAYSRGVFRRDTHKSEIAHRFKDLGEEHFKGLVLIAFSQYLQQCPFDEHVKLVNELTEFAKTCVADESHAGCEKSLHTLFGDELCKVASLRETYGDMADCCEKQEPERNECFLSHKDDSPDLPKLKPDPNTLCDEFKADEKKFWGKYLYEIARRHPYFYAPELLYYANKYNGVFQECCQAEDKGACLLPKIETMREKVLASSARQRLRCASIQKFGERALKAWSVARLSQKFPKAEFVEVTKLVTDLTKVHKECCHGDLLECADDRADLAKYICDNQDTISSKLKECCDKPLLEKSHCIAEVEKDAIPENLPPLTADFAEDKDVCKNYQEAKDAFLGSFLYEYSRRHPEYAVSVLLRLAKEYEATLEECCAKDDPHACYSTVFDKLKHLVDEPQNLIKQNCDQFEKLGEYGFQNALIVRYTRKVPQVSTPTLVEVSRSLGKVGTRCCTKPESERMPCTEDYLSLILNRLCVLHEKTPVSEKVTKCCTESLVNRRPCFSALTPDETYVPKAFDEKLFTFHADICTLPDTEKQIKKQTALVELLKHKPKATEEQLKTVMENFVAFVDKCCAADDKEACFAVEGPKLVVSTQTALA
Chain of Fibroblast growth factor 2 (Homo sapiens) (P09038 whole entry, looked up): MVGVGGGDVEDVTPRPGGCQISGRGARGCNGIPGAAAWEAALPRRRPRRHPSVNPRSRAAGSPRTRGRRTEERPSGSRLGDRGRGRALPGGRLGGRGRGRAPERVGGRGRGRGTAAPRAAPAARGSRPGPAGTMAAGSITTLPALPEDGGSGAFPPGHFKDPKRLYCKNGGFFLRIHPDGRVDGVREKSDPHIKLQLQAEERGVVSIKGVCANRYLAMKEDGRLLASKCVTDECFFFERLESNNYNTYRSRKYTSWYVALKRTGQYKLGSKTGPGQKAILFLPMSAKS

| Compound | composite z-score (Albumin (Bos taurus)) | composite Z-score [1] | composite z-score [2] | composite z-score [3] | composite z-score [4] | composite z-score [5] | composite z-score [6] | composite z-score (Sam68 (KHDRBS1)) | composite z-score [7] | composite z-score [8] | composite z-score [9] | composite z-score [10] | composite z-score [11] | composite z-score [12] | composite z-score [13] | composite z-score [14] | z-score [15] | composite z-score (Lefty1) | composite z-score [16] | z-score [17] |
| --- | --- | --- | --- | --- | --- | --- | --- | --- | --- | --- | --- | --- | --- | --- | --- | --- | --- | --- | --- | --- |
| O=C(CS)NCCCCCNC(=O)[C@H]1C[C@H]2C(=O)N3CCC[C@H]3C(=O)N2[C@H]1c1cccc(OCCO)c1 | -1.4 | 0.62 (inactive) | 0.121 | -0.101 | 0.46 | 2.45 | 0.729 | 1.34 | 1.4 | 1.2 | 3.13 | 1.11 | 2.11 | 0.65 | 1.45 | 1.92 | 0.509 | 1.65 | 0.777 | -1.22 (inactive) |
| O=C1O[C@@H](c2ccccc2)[C@@H](c2ccccc2)N2[C@@H](c3ccc(O)cc3)[C@]3(C(=O)Nc4ccccc43)[C@@H](C(=O)O)[C@H]12 | 0.592 | 1.76 (inactive) | -0.0903 | -0.1 | 0.59 | 1.45 | 0.448 | 1.33 | -0.903 | 0.666 | 3.02 | 1.2 | 0.49 | 0.508 | -0.167 | -0.352 | -0.517 | -0.351 | 0.547 | -0.0041 (inactive) |
| COc1ccc(O[C@H]2C=C[C@@H](c3ccccc3)O[C@@H]2COC(=O)N2CCCCC2)cc1 | -0.725 | 0.0229 (inactive) | -0.131 | -0.111 | -0.29 | -0.482 | 0.0033 | -0.907 | 0.387 | -0.578 | -0.475 | -1.23 | -0.073 | -0.528 | 0.12 | 0.571 | -0.433 | 0.225 | -0.249 | 0.711 (inactive) |
| CC=CC1=C(CO)[C@H](O)[C@H]2O[C@H]2[C@H]1O | -0.15 | 0.0448 (inactive) | -0.113 | -0.146 | -0.173 | -0.188 | -0.182 | 0.278 | 1.09 | 0.291 | 0.189 | 0.277 | -0.0741 | -0.0409 | 0.589 | 1.06 | -0.565 | 0.871 | -0.191 | -0.115 (inactive) |
| COc1cccc([C@H]2Oc3ccc(OC)cc3C(=NO[C@H](C)c3cn([C@@H]4COC[C@H]4O)nn3)[C@@H]2O)c1 | -0.224 | -0.0239 (inactive) | -0.279 | -0.179 | 0.377 | -0.162 | -0.358 | -0.523 | -0.353 | 0.472 | 0.899 | -0.949 | -0.624 | -0.0637 | -1.16 | -0.805 | -1.16 | -0.601 | 0.0665 | 0.825 (inactive) |
| CCN1C(=O)[C@H]2[C@H]3[C@H](O)[C@H](O)CC(=NO[C@@H]4O[C@H](CO)[C@@H](O)[C@H](O)[C@H]4O)[C@@H]3CC[C@H]2C1=O | -0.647 | 0.103 (inactive) | -0.213 | -0.203 | -0.12 | -1.22 | -0.378 | -1.5 | -0.229 | -1.14 | -0.0636 | -1.45 | -0.41 | -2.56 | 0.477 | 0.0724 | 0.459 | 0.232 | 0.714 | -0.156 (inactive) |
| CC(C)(C)N1CC=CC23O[C@@H]4C=CCCOC(=O)C4[C@H]2C(=O)N(CCCCCO)[C@@H]3C1=O (stereo not given in full) | 0.568 | 0.08 (inactive) | 0.285 | -0.175 | 0.874 | 0.518 | 0.726 | 0.598 | -0.503 | -0.339 | 0.373 | 0.233 | -0.441 | -1.67 | -0.435 | -0.51 | 0.678 | 0.887 | 0.671 | -0.789 (inactive) |
| COc1ccc(O[C@H]2C=C[C@@H](c3ccccc3)O[C@@H]2COC(=O)CCC(C)=NOCC[C@@H]2C=C[C@H](OC(C)=O)[C@@H](COC(C)=O)O2)cc1 | -0.598 | 0.806 (inactive) | 0.297 | -0.0028 | 0.654 | 0.938 | 0.203 | -0.23 | -0.0022 | -0.997 | 0.545 | -0.129 | 0.151 | 0.351 | 0.612 | 0.168 | 0.213 | 0.342 | 0.193 | 1.03 (inactive) |
| O=C1C[C@@H](O)[C@@H](O)[C@@H]2[C@@H]3C(=O)N(Cc4ccc5c(c4)OCO5)C(=O)[C@@H]3CC[C@@H]12 | 0.295 | 0.856 (inactive) | -0.0146 | -0.0938 | 0.229 | 0.0971 | -0.0553 | 0.507 | 0.558 | 0.492 | -0.0619 | 0.459 | 0.0309 | 0.197 | 0.499 | 0.507 | 0.481 | 0.549 | -0.107 | -0.786 (inactive) |
| C=C(COC)/C(=C/C[C@H](OC(=O)c1ccncc1)c1ccc(CO)o1)c1cc(C(=O)OC)ccc1OC | 0.439 | 0.515 (inactive) | 0.0222 | -0.0255 | 0.554 | 1.17 | 0.347 | 1.15 | 0.79 | 0.889 | 1.38 | 1.12 | -0.113 | -0.0921 | 1.22 | 1.32 | -0.713 | 1.14 | 0.113 | -0.448 (inactive) |
| COc1ccc(COC(=O)NN=C2C[C@@H](O)[C@@H](O)[C@@H]3[C@@H]4C(=O)N(Cc5ccc6c(c5)OCO6)C(=O)[C@@H]4CC[C@@H]23)cc1 | -0.152 | -0.463 (inactive) | 0.218 | 0.015 | -0.244 | 0.115 | 0.616 | -0.395 | -0.54 | -1.3 | -0.272 | -0.568 | 0.256 | 0.144 | -0.989 | -0.922 | 0.982 | -0.86 | 0.247 | -0.283 (inactive) |
